A structure can be active in one record and inactive in another. Calls of active or inactive are those of the source. Rule for the calls: active = hit-call score of the fitted dose curve at least 0.9, where 1 is the maximum; inactive = score below 0.9.
How the values were obtained:
Conditions in all cases: mRNA level, 48 h; actives raise or lower the signal
[1] = read-out: Fatty Acid-Binding Protein 1 (FABP1), FABP1 (gene 2168); test: LTEA_HepaRG_FABP1: Life Technologies and Expression Analysis (LTEA) Assay for Fatty Acid-Binding Protein 1 (FABP1) using HepaRG (AID 2283494)
How it was run: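 Values reflect bidirectional concentration-response fitting of FABP1 mRNA change against 0.5% DMSO controls. Human HepaRG cultures received eight half-log doses (top 100 uM) for 48 h; expression quantified by TaqMan qRT-PCR with housekeeping-gene normalization.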

[2] = read-out: Cytochrome P450 4A22 (Homo sapiens) (UniProt Q5TCH4); test: LTEA_HepaRG_CYP4A22: Life Technologies and Expression Analysis (LTEA) Assay for Cytochrome P450 4A22 (CYP4A22) using HepaRG (AID 2283495)
How it was run: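 Concentration-response (8 points, max 100 uM, 0.5% DMSO) in human HepaRG liver cells after 48 h exposure. CYP4A22 mRNA by TaqMan qRT-PCR with housekeeping-gene normalization.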

[3] = read-out: Cytochrome P450 7A1 (Homo sapiens) (UniProt P22680); test: LTEA_HepaRG_CYP7A1: Life Technologies and Expression Analysis (LTEA) Assay for Cytochrome P450 7A1 (CYP7A1) using HepaRG (AID 2283496)
How it was run: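 Using 0.5% DMSO as vehicle and baseline, chemicals were tested in duplicate over an 8-point range from 100 uM on HepaRG cells for 48 h; qRT-PCR signals were normalised to ACTB, GAPDH and POLR2A.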

[4] = read-out: Glutathione S-Transferase (GSTA2), GSTA2 (gene 2939); test: LTEA_HepaRG_GSTA2: Life Technologies and Expression Analysis (LTEA) Assay for Glutathione S-Transferase (GSTA2) using HepaRG (AID 2283497)
How it was run: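 Oxidative-stress marker GSTA2 is quantified by TaqMan qRT-PCR in HepaRG cultures treated 48 h across an eight-point range to 100 uM. Expression is normalized to endogenous controls and compared with 0.5% DMSO vehicle.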

[5] = read-out: Glutamate-cysteine ligase catalytic (GCLC), GCLC (gene 2729); test: LTEA_HepaRG_GCLC: Life Technologies and Expression Analysis (LTEA) Assay for Glutamate-cysteine ligase catalytic (GCLC) using HepaRG (AID 2283498)
How it was run: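 Oxidative-stress marker GCLC is measured as mRNA change in human HepaRG liver cells after 48 h chemical treatment in 0.5% DMSO, eight concentrations from 100 uM. Activity is fitted bidirectionally against vehicle.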

[6] = read-out: growth arrest and DNA damage 45 (GADD45G), GADD45G (gene 10912); test: LTEA_HepaRG_GADD45G: Life Technologies and Expression Analysis (LTEA) Assay for growth arrest and DNA damage 45 (GADD45G) using HepaRG (AID 2283499)
How it was run: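 Concentration-response in HepaRG: 48 h dosing, 0.5% DMSO, highest level 100 uM. GADD45G expression by qRT-PCR, normalised to endogenous controls; bidirectional fit to DMSO.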

[7] = read-out: Glutamate-cysteine ligase regulatory (GCLM), GCLM (gene 2730); test: LTEA_HepaRG_GCLM: Life Technologies and Expression Analysis (LTEA) Assay for Glutamate-cysteine ligase regulatory (GCLM) using HepaRG (AID 2283500)
How it was run: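 In this multiplexed HepaRG gene-expression assay, GCLM mRNA change after 48 h treatment (8 concentrations, max 100 uM) was scored against DMSO by bidirectional curve fitting.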

[8] = read-out: Glutathione S-transferase M3 (GSTM3), GSTM3 (gene 2947); test: LTEA_HepaRG_GSTM3: Life Technologies and Expression Analysis (LTEA) Assay for Glutathione S-transferase M3 (GSTM3) using HepaRG (AID 2283501)
How it was run: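 Expression of GSTM3 is determined by qRT-PCR in human liver HepaRG cells treated 48 h with an 8-point half-log range from 100 uM in 0.5% DMSO.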

[9] = read-out: Heat shock 70 kDa protein 1 (HSPA1A), gene 3303; test: LTEA_HepaRG_HSPA1A: Life Technologies and Expression Analysis (LTEA) Assay for Heat shock 70 kDa protein 1 (HSPA1A) using HepaRG (AID 2283502)
How it was run: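 An oxidative-stress marker readout: HepaRG cells treated 48 h in duplicate with an eight-point series (highest 100 uM) had HSPA1A mRNA quantified by TaqMan qRT-PCR. Activity was fitted in both directions using 0.5% DMSO as baseline.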

[10] = read-out: Hypoxia-inducible factor 1-alpha (Homo sapiens) (UniProt Q16665); test: LTEA_HepaRG_HIF1A: Life Technologies and Expression Analysis (LTEA) Assay for Hypoxia-inducible factor 1 (HIF1A) Trancription factor using HepaRG (AID 2283503);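 note: HIF1A transcript by TaqMan qRT-PCR normalized to ACTB GAPDH and POLR2A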
How it was run: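 Gain- or loss-of-signal HIF1A mRNA changes are fitted against a DMSO baseline. HepaRG cultures receive eight concentrations, highest 100 uM, for 48 h in serum-free induction medium with 0.5% DMSO.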

Chain of Hypoxia-inducible factor 1-alpha (Homo sapiens) (Q16665 whole entry, looked up): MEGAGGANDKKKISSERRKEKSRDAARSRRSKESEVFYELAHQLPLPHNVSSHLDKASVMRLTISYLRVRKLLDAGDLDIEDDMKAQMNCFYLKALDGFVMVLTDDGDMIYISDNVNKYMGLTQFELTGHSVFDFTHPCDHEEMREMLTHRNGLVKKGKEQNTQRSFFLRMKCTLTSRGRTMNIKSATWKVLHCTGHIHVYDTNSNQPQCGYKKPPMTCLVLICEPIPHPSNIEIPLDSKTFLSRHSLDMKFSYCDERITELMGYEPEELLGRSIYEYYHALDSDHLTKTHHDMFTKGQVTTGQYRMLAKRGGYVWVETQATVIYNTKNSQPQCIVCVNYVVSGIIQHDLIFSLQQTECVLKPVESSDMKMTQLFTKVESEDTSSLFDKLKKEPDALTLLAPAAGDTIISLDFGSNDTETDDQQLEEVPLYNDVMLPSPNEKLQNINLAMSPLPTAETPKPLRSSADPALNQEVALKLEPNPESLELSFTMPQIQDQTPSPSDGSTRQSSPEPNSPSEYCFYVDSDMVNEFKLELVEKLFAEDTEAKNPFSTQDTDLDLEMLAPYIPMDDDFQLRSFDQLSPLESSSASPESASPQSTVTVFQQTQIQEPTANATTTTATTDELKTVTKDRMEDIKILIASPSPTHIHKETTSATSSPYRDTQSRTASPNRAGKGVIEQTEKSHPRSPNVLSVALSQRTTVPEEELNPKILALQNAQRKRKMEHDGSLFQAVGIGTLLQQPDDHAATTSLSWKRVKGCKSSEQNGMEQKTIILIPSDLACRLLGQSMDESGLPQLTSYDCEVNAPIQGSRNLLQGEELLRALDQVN

Row | Compound | outcome [1] | outcome [2] | outcome [3] | outcome [4] | outcome [5] | outcome [6] | outcome [7] | outcome [8] | outcome [9] | outcome [10] | AC50 [3] | AC50 [1] | AC50 [2] | AC50 [4] | AC50 [6] | AC50 [7] | AC50 [9]
1 | CCc1cccc(CC)c1N(COC)C(=O)CCl | inactive | inactive | inactive | inactive | inactive | inactive | inactive | inactive | inactive | inactive | – | – | – | – | – | – | –
2 | CCOC(=O)CC(SP(=O)(OC)OC)C(=O)OCC (centres undefined) | inactive | inactive | – | inactive | inactive | inactive | inactive | – | inactive | inactive | 50 µM (active) | – | – | – | – | – | –
3 | CCOP(=O)(NC(C)C)Oc1ccc(SC)c(C)c1 (centres undefined) | – | – | – | inactive | inactive | inactive | inactive | – | inactive | inactive | 3.62 µM (active) | 23.8 µM (active) | 19.5 µM (active) | – | – | – | –
4 | CCOP(=S)(OCC)Oc1ccc2c(C)c(Cl)c(=O)oc2c1 | – | – | – | – | inactive | – | inactive | – | inactive | inactive | 15.5 µM (active) | 24.6 µM (active) | 50 µM (active) | 82 µM (active) | 50 µM (active) | – | –
5 | C[Si](Cn1cncn1)(c1ccc(F)cc1)c1ccc(F)cc1 | – | – | – | – | inactive | – | – | – | inactive | inactive | 39.6 µM (active) | 76.9 µM (active) | 15.8 µM (active) | 72.5 µM (active) | 33.9 µM (active) | 62.8 µM (active) | –
6 | CC(COc1ccc(Oc2ccccc2)cc1)Oc1ccccn1 (centres undefined) | inactive | inactive | – | inactive | inactive | inactive | inactive | – | inactive | inactive | 19.9 µM (active) | – | – | – | – | – | –
7 | CCOP(=O)(OCC)Oc1cc(C)nc(C(C)C)n1 | inactive | inactive | inactive | – | inactive | inactive | inactive | inactive | inactive | inactive | – | – | – | – | – | – | –
8 | C#CCC1=C(C)C(OC(=O)C2C(C=C(C)C)C2(C)C)CC1=O (centres undefined) | – | – | inactive | inactive | inactive | inactive | inactive | – | inactive | inactive | – | 49.8 µM (active) | 81.5 µM (active) | – | – | – | –
9 | COc1cc(OC)nc(Sc2cccc(Cl)c2C(=O)O)n1 | inactive | inactive | inactive | inactive | inactive | inactive | inactive | – | inactive | inactive | – | – | – | – | – | – | –
10 | CSc1nc(NC(C)C)nc(NC(C)C)n1 | – | – | – | – | inactive | – | inactive | inactive | inactive | inactive | 50 µM (active) | 44.1 µM (active) | 24.3 µM (active) | 81.6 µM (active) | 64.7 µM (active) | – | –
11 | CN(C)[C@@H]1C(=O)C(C(N)=O)=C(O)[C@@]2(O)C(=O)C3=C(O)c4c(O)cccc4[C@@](C)(O)[C@H]3[C@H](O)[C@@H]12 | inactive | inactive | inactive | – | inactive | inactive | inactive | inactive | inactive | – | – | – | 50 µM (active) | – | – | – | –
12 | CCCCOC(=O)c1ccccc1C(=O)O | inactive | inactive | inactive | inactive | inactive | inactive | inactive | inactive | inactive | inactive | – | – | – | – | – | – | –
13 | Cc1ccn2nc(S(=O)(=O)Nc3c(F)cccc3F)nc2n1 | inactive | inactive | inactive | inactive | inactive | inactive | inactive | inactive | inactive | inactive | – | – | – | – | – | – | –
14 | COc1ccc(C(=CC(=O)N2CCOCC2)c2ccc(Cl)cc2)cc1OC | inactive | – | inactive | inactive | inactive | inactive | inactive | inactive | inactive | inactive | – | – | 50 µM (active) | – | – | – | –
15 | C[N+]1(C)CCCCC1 | inactive | inactive | inactive | inactive | inactive | inactive | inactive | – | inactive | inactive | – | – | – | – | – | – | –
16 | CCOP(=S)(OCC)SCCSCC | inactive | inactive | inactive | – | inactive | inactive | inactive | inactive | inactive | inactive | – | – | – | – | – | – | –
17 | CCCCOC(=O)[C@@H](C)Oc1ccc(Oc2ccc(C#N)cc2F)cc1 | inactive | – | inactive | – | inactive | inactive | inactive | – | inactive | inactive | – | – | 18.7 µM (active) | – | – | – | –
18 | CCCCSP(=O)(SCCCC)SCCCC | – | – | – | – | inactive | inactive | inactive | – | inactive | inactive | 50 µM (active) | 92.5 µM (active) | 68.1 µM (active) | – | – | – | –
19 | S=C1NCCN1 | inactive | inactive | inactive | – | inactive | inactive | inactive | – | – | inactive | – | – | – | – | – | – | 0.277 µM (active)
20 | CCCCN(CC)c1c([N+](=O)[O-])cc(C(F)(F)F)cc1[N+](=O)[O-] | inactive | inactive | inactive | – | inactive | inactive | inactive | – | inactive | inactive | – | – | – | – | – | – | –
21 | CC(C)=CC1C(C(=O)OCN2C(=O)C3=C(CCCC3)C2=O)C1(C)C (centres undefined) | inactive | inactive | inactive | – | inactive | inactive | inactive | – | inactive | inactive | – | – | – | – | – | – | –
